Bioassay records from PubChem BioAssay.
PV pol inh: poliovirus RNA polymerase inhibition; P03300; poliovirus polymerase elongation, fluorescence polarization; stronger effect = lower value; % elongation, % (compound at 16.7 µg/mL); 150,000 compounds, 0.66% hits; in the data active means % elongation below about 90%
MenB inh: Mtb MenB enzyme inhibition | P9WNP5 | inhibition, % (no concentration beside the values) | 100,000 compounds, 0.43% hits | MenB enzyme assay, absorbance read-out | AID 540299; in the data active means inhibition above about 21%, passing the limit was not always enough
Target sequence (P9WNP5 whole entry, looked up): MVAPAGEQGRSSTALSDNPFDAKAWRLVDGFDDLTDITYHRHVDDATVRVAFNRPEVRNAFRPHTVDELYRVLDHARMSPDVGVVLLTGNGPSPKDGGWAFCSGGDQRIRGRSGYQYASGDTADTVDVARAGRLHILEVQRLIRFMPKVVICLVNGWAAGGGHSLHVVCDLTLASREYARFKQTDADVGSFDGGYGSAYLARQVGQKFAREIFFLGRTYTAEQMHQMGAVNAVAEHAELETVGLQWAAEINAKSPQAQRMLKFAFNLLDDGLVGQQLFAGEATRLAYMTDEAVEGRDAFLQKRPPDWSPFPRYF
Mtb MbtI inh: inhibitors of Mycobacterium tuberculosis siderophore enzyme MbtI; AID 493033; P9WFX0; purified MbtI enzyme, fluorescence intensity read-out; 100,000 compounds, 0.89% hits; inhibition, % (test concentration not listed); in the data active means inhibition mostly above about 56%, no sharp cut-off; inactive means mostly below about 77%
AID504770: growth inhibitors of E. coli YBA685 in a screen for V. cholerae RctB (chromosome II replication) inhibitors. z-score (no concentration beside the values). E. coli YBA685 rctB-dependent plasmid, OD600 growth, 3 h; stronger effect = lower value. AID 504770. 130,000 compounds, 0.27% hits; in the data active means z-score below about -2, passing the limit was not always enough
Active calls of the source: *; ! = not active in a repeat. Rows were chosen to be rich in hits. Some 1.4% of all compounds tested hit in one or more screens of this group.

COc1cccc(CN(C)C(=O)c2ccc3c(c2)NC(=O)CS3)c1 was read as PV pol inh 99, MenB inh -9, Mtb MbtI inh 2 and AID504770 -0.95.
S=c1[nH]nc(-c2ccncc2)n1C1CC1 was read as MenB inh 9, Mtb MbtI inh 60* and AID504770 1.4.
O=C(/C=C/c1ccco1)C1C(=O)c2ccccc2C1=O was read as PV pol inh 105, MenB inh -72, Mtb MbtI inh 69* and AID504770 1.6.
Screening CC(C)=CCCC(C)N1CCCCC1 (configuration not stated) returned Mtb MbtI inh -11 and AID504770 -0.35.
Cc1ccc(CNc2n[nH]c(=S)s2)cc1 was read as AID504770 0.5.
CCN(CC)N=Nc1ccc(NC(C)=O)cc1 was read as PV pol inh 106, MenB inh 10, Mtb MbtI inh 90* and AID504770 -2.9.
COc1ccc(CSCC(=O)NC2CC3CCC(C2)N3C)cc1 (configuration not stated) was read as AID504770 -0.4.
For COc1ccc(CCN=C=S)cc1 the results were PV pol inh 77*, MenB inh -68, Mtb MbtI inh 96* and AID504770 -1.5.
For COC(=O)c1ccc(NC(C)=O)c(C(=O)OC)c1 the results were AID504770 -0.1.
For O=C(NC1CC1)c1cnn(-c2ccc(Cl)cc2)c1C(F)(F)F the results were AID504770 0.1.
O=C(O)CCC(=O)c1ccccc1 was read as PV pol inh 75*, MenB inh -4, Mtb MbtI inh -6 and AID504770 -0.5.
Cc1sc2c(c1C)CSC(C(=O)O)=C2 was read as PV pol inh 100, MenB inh -20, Mtb MbtI inh 98* and AID504770 -1.4.
Cc1cc2nc(-c3ccc(NC(=O)c4ccccc4F)cc3)oc2cc1C was read as PV pol inh 24*.
`CCCc1nc(=S)[nH][nH]1` gave PV pol inh 101, MenB inh -10, Mtb MbtI inh 69 and AID504770 0.45.
Screening Cc1ccc(NC(=O)CSc2nc3n[nH]c(C)c3c(=N)n2-c2cccc(C)c2)cc1 returned PV pol inh 104.
For S=C(NCc1ccco1)Nc1ccccc1 the results were PV pol inh 102, MenB inh 37*, Mtb MbtI inh 4 and AID504770 0.95.
Cc1cc(Cl)cc(C)c1OCC1COS(=O)O1 (configuration not stated) was read as PV pol inh 82*, MenB inh -6, Mtb MbtI inh -4 and AID504770 0.15.
`COC(=O)c1ccc(O)c(C(=O)OC)c1` gave PV pol inh 0.0*, MenB inh -2, Mtb MbtI inh -126 and AID504770 -0.15.
Screening Clc1nc2c(Cl)cccc2s1 returned PV pol inh 103, MenB inh -25, Mtb MbtI inh 59* and AID504770 -1.
Screening COCc1cc(C)nc2sc3c(=O)[nH]c(-c4ccccc4O)nc3c12 returned PV pol inh 100, MenB inh 4 and AID504770 -0.65.
O=C(O)CCC(=O)N1CC(=O)Nc2ccccc21 was read as PV pol inh 96, MenB inh -8 and AID504770 -0.05.
CC1CN(C)CC(C)C1(O)c1ccccc1 (configuration not stated) was read as PV pol inh 109, MenB inh -2 and AID504770 0.3.
S=c1[nH]nc(NCCCN2CCOCC2)s1 was read as PV pol inh 96, MenB inh -19, Mtb MbtI inh 97* and AID504770 -0.6.
For Cc1ccc(N2C(=O)N(c3ccccc3)C(=N)C2=S)cc1Cl the results were PV pol inh 68*, MenB inh 2, Mtb MbtI inh 45 and AID504770 -0.95.
Screening NC(=O)c1c(NC(=O)c2noc3c2CCCC3)sc2c1CCCC2 returned PV pol inh 69*.
Cc1ccc(-c2csc(-c3nnn(-c4ccc(C)c(C)c4)c3N)n2)cc1 was read as PV pol inh 27*, MenB inh 8, Mtb MbtI inh 19 and AID504770 2.6.
`O=C(CSc1nnc(-c2ccco2)c(-c2ccco2)n1)N1c2ccccc2Sc2ccc(Cl)cc21` gave PV pol inh 101, MenB inh 33*, Mtb MbtI inh 44 and AID504770 -0.75.
For Cc1ccc(-n2sc3ccccc3c2=O)cc1 the results were PV pol inh 102, MenB inh -52, Mtb MbtI inh 101* and AID504770 -1.4.
CNS(=O)(=O)c1cccc(C(=O)OCc2nnc(-c3cc(OC)c(OC)c(OC)c3)o2)c1 was read as PV pol inh 112, MenB inh -18, Mtb MbtI inh -274 and AID504770 2.2.
Screening CC(=O)Nc1ccc(S(=O)(=O)N=S(C)(C)=O)cc1 returned PV pol inh 102, MenB inh -2, Mtb MbtI inh -7 and AID504770 0.35.
Screening COC(=O)Nc1sc(-c2ccccc2)nc1-c1ccccc1 returned AID504770 0.15.
For CCOc1ccc(CCNC(=O)c2cnc3sc(N4CCCCCC4)nn3c2=O)cc1 the results were PV pol inh 107.
O=C(CN1C2=NCCN2c2ccccc21)c1ccc(O)cc1 was read as PV pol inh 102, MenB inh 1, Mtb MbtI inh 0 and AID504770 0.45.
`CC(=O)N1CCN(C(=S)c2ccc(-c3ccc(C)cc3)o2)CC1` gave PV pol inh 96, MenB inh 2, Mtb MbtI inh 80 and AID504770 -0.05.
`CCN(CC)c1cccc(Oc2ncnc3sccc23)c1` gave PV pol inh 136, MenB inh -6, Mtb MbtI inh -169 and AID504770 -0.55.
For O=C(O)CCCS(=O)(=O)c1ccccc1 the results were PV pol inh 101, MenB inh 35*, Mtb MbtI inh 10 and AID504770 0.35.
For CCOc1ccc(C(=O)c2c(N)c(-c3nc(-c4ccc5c(c4)OCO5)cs3)c3ccccn23)cc1 the results were PV pol inh 105.
For Cc1[nH]n(-c2ccccc2)c(=O)c1Sc1ccc(Cl)cc1 the results were PV pol inh 102, MenB inh -6, Mtb MbtI inh -207 and AID504770 -0.8.
O=C(NCC1CCCO1)c1cccc(Nc2nc3ccccc3n3cnnc23)c1 (configuration not stated) was read as PV pol inh 100, MenB inh -22, Mtb MbtI inh 6 and AID504770 0.1.
CC(C)c1ccccc1N=Cc1ccc[nH]1 was read as PV pol inh 102, Mtb MbtI inh 6 and AID504770 1.1.
`O=C(Nc1ccc(-n2cnnn2)cc1)C1CCN(C(=O)/C=C/c2ccccc2)CC1` gave PV pol inh 102, MenB inh -24, Mtb MbtI inh -7 and AID504770 1.1.
`FC(F)(F)c1ccccc1NNC(=S)NCCN1CCOCC1` gave PV pol inh 98, MenB inh -25, Mtb MbtI inh 71* and AID504770 0.7.
